Laboratory results from PubChem BioAssay (EPA / NIEHS).
Inconclusive results are not listed. The source made the active and inactive calls. The calls were made as follows, unless noted: active = hit-call score of the fitted dose curve at least 0.9, where 1 is the maximum; inactive = score below 0.9.

What was measured:
[1] = CCTE_Deisenroth_DEVTOX-GLR_legacy_CellCount: (Legacy) Viability Assessment in CCTE's DevTox GLR-Endo Assay, Deisenroth Lab (AID 2284331); conditions: actives raise or lower the signal
Method in brief: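 Viability is taken from imaged nuclei counts in fixed RUES2-GLR cultures after 48 h of differentiation under two 24 h-spaced chemical exposures, 10 concentrations from 1 nM to 200 uM, gain or loss versus DMSO baseline.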

[2] = tested on: SRY-box transcription factor 17 (SOX17) Protein Expression, Deisenroth Lab, SOX17 (gene 64321); assay: CCTE_Deisenroth_DEVTOX-GLR_legacy_Sox17: (Legacy) CCTE's DevTox GLR-Endo Assay Evaluation of SRY-box transcription factor 17 (SOX17) Protein Expression, Deisenroth Lab (AID 2284341); conditions: actives raise or lower the signal
Method in brief: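 Endoderm-differentiation readout in RUES2-GLR human pluripotent cells at 48 h, concentrations spanning 1 nM - 200 uM. Sox17-positive cells divided by total cell count; gain or loss relative to DMSO solvent control, n=4 experimental replicates.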

[3] = tested on: SRY-box transcription factor 2 (SOX2) Protein Expression, Deisenroth Lab, SOX2 (gene 6657); assay: CCTE_Deisenroth_DEVTOX-GLR_legacy_Sox2: (Legacy) CCTE's DevTox GLR-Endo Assay Evaluation of SRY-box transcription factor 2 (SOX2) Protein Expression, Deisenroth Lab (AID 2284346)
Protocol: CCTE_Deisenroth_DEVTOX-GLR_legacy assay is a cell-based, multiplex-readout assay that uses RUES2-GLR, a human pluripotent cell line, with measurements taken at 48 hours after chemical dosing in a 384-well microplateCCTE_Deisenroth_DEVTOX-GLR_legacy_Sox2 is one of 4 assay components calculated from the CCTE_Deisenroth_DEVTOX-GLR_legacy assay that measures an increase in the percentage of cells in an ectodermal or pluripotent state. It is designed to make measurements of inducible reporter a form of fluorescent protein induction as detected with optical fluorescence microscopy. Percentage Sox2+ cells are determined by calculating the number of Sox2+ cells divided by cell count. […] The assay endpoint was analyzed with bidirectional fitting with the 0.2% DMSO control median percent Sox2 in the CCTE_Deisenroth_DEVTOX-GLR_Endo assay subtracted.Data from the assay component CCTE_Deisenroth_DEVTOX-GLR_legacy_Sox2 was analyzed into 1 assay endpoint. This assay endpoint, CCTE_Deisenroth_DEVTOX-GLR_legacy_Sox2, was analyzed in the positive analysis fitting direction relative to DMSO as the negative control and baseline activity. […] Furthermore, this assay endpoint can be referred to as a secondary readout, because this assay has produced multiple assay endpoints where this one serves as a measure of pluripotency or ectoderm differentiation. […]

[4] = VALA_TUBHUV_Agonist_TubuleLength: VALA Sciences human Umbilical Vein Endothelial Tubule Formation (TUBHUV) Agonism Assay (AID 2284337; active = hit-call score of the fitted dose curve at least 0.9, where 1 is the maximum)
Protocol: VALA_TUBHUV_Agonist is a cell-based, multiplexed assay that uses human umbilical vein endothelial cells (HUVEC). Measurements were taken 72 hours after chemical dosing in a 96-well plate.VALA_TUBHUV_Agonist_TubuleLength is the one of two assay components measured from the VALA_TUBHUV_Agonist assay. It is designed to make measurements of tubulogenesis, a form of morphology reporter, as detected with fluorescence intensity signals by HCS Fluorescent Imaging technology. This VALA_TUBHUV1 assay was designed to detect chemical activation of tubulogenesis, i.e. agonism.Data from the assay component VALA_TUBHUV_Agonist_TubuleLength was analyzed at the endpoint, VALA_TUBHUV_Agonist_TubuleLength, in the positive analysis fitting direction relative to DMSO as the negative control and baseline of activity. Using a type of morphology reporter, gain-of-signal activity can be used to understand developmental effects. To generalize the intended target to other relatable targets, this assay endpoint is annotated to the neurodevelopment intended target family, where the subfamily is tubulogenesis.
This HUVEC-HDF assay was designed to detect chemical suppression of tubulogenesis, i.e. antagonism. […]

[5] = VALA_TUBIPS_Agonist_CellCount: Viability Assessment in the VALA Sciences human iPS-derived Endothelial Tubule Formation (TUBIPS) Agonism Assay (AID 2284338; active = hit-call score of the fitted dose curve at least 0.9, where 1 is the maximum)
Protocol: VALA_TUBIPS_Agonist is a cell-based, multiplexed assay that uses human iPS-derived endothelial cells (iPSC). Measurements were taken 72 hours after chemical dosing in a 96-well plate.VALA_TUBIPS_Agonist_CellCount is the one of two assay components measured from the VALA_TUBIPS_Agonist assay. It is designed to make measurements of viability, a form of viability reporter, as detected with fluorescence intensity signals by HCS Fluorescent Imaging technology. Data from the assay component VALA_TUBIPS_Agonist_CellCount was analyzed at the endpoint, VALA_TUBIPS_Agonist_CellCount, in the positive analysis fitting direction relative to DMSO as the negative control and baseline of activity. Using a type of viability reporter, loss-of-signal activity can be used to understand viability. To generalize the intended target to other relatable targets, this assay endpoint is annotated to the cell cycle intended target family, where the subfamily is cell count.
This HUVEC-HDF assay was designed to detect chemical suppression of tubulogenesis, i.e. antagonism. To measure tubulogenesis antagonism, HUVEC cells were co-cultured with HDF cells at a 1:3 ratio for 3-days in 10 ng/ml VEGF (i.e., favorable conditions with growth factors), then changed to assay medium containing 10 ng/ml VEGF and ToxCast compounds for an additional 3-day period. […]

Compound	outcome [1]	outcome [2]	outcome [3]	AC50 [4]	outcome [5]
O=P1(N(CCCl)CCCl)NCCCO1 (stereo not given)	inactive	inactive	inactive		
Cc1ccc(N)cc1N				7.57 µM (active)	inactive
